This passage reports binding signal results from publication PMC11006913.

Experiment in all cases: PBM; 200 nM protein, PBS
Common to all, as to settings: dsDNA, one strand shown

Assay [1] addresses SHOX (Homo sapiens, UniProt O15266 103-189).
Assay [2] has as its target MSX2 (Homo sapiens, UniProt P35548 130-214, R199I).
Assay [3] addresses SHOX (Homo sapiens, UniProt O15266 103-189, R173C).
Assay [4] has as its target MSX2 (Homo sapiens, UniProt P35548 130-214).
The target in assay [5] is MSX2 (Homo sapiens, UniProt P35548 130-214, F161Y).
In assay [6] the target is T1, PAX4 (Homo sapiens, UniProt O43316 9-242, R200K).
T1 sequence: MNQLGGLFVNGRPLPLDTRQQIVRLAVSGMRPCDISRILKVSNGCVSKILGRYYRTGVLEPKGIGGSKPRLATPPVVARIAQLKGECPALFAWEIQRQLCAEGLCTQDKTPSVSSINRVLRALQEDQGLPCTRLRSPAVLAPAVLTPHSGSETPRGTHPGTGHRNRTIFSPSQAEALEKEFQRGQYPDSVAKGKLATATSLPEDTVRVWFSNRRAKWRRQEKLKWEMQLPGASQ

Assay [7] concerns the target T2, PAX4 (Homo sapiens, UniProt O43316 9-242).
T2 sequence: T1 sequence with K192R

The target in assay [8] is ALX1 (Homo sapiens, UniProt Q15699 118-204, L144V).
Assay [9] has as its target T3, PAX4 (Homo sapiens, UniProt O43316 9-242, R200Q).
T3 sequence: T1 sequence with K192Q

Assay [10] concerns the target ALX1 (Homo sapiens, UniProt Q15699 118-204, L144R).
Assay [11] addresses T4, PAX4 (Homo sapiens, UniProt O43316 9-242, F177V).
T4 sequence: T1 sequence with F169V, K192R

For assay [12], the target named is T5, PAX4 (Homo sapiens, UniProt O43316 9-242, F177Y).
T5 sequence: T1 sequence with F169Y, K192R

Assay [13] concerns the target HESX1 (Homo sapiens, UniProt Q9UBX0 95-180, R109Q).
Assay [14] deals with PROP1 (Homo sapiens, UniProt O75360 56-141, R99H).
Assay [15] deals with HESX1 (Homo sapiens, UniProt Q9UBX0 95-180, P111T).
Assay [16] deals with T6, PAX4 (Homo sapiens, UniProt O43316 9-242, R227W).
T6 sequence: T1 sequence with K192R, R219W

The target of assay [17] is ALX1 (Homo sapiens, UniProt Q15699 118-204).
Assay [18] has as its target HOXB9 (Homo sapiens, UniProt P17482 171-250).
In assay [19] the target is HOXB9 (Homo sapiens, UniProt P17482 171-250, R186Q).
The target of assay [20] is HOXC10 (Homo sapiens, UniProt Q9NYD6 254-340).
Assay [21] addresses HOXC10 (Homo sapiens, UniProt Q9NYD6 254-340, K271E).
The target of assay [22] is NKX3-2 (Homo sapiens, UniProt P78367 192-278, P234S).
For assay [23], the target named is NKX3-2 (Homo sapiens, UniProt P78367 192-278).
Assay [24] has as its target ALX4 (Homo sapiens, UniProt Q9H161 200-286).
Assay [25] has as its target ALX4 (Homo sapiens, UniProt Q9H161 200-286, Q225E).
Assay [26] deals with ALX3 (Homo sapiens, UniProt O95076 139-225, N203Q).
The target in assay [27] is ALX3 (Homo sapiens, UniProt O95076 139-225).
The target of assay [28] is PROP1 (Homo sapiens, UniProt O75360 56-141).
Assay [29] deals with ALX3 (Homo sapiens, UniProt O95076 139-225, L168Q).
The target in assay [30] is ALX3 (Homo sapiens, UniProt O95076 139-225, L168V).
Assay [31] concerns the target PROP1 (Homo sapiens, UniProt O75360 56-141, F88S).
The target in assay [32] is ALX3 (Homo sapiens, UniProt O95076 139-225, N203S).
Assay [33] has as its target HOXA7 (Homo sapiens, UniProt P31268 116-202).
The target in assay [34] is HOXA7 (Homo sapiens, UniProt P31268 116-202, W177C).
A further assay has as its target PITX2 (Homo sapiens, UniProt Q99697 72-157).
Assay [35] deals with HOXA2 (Homo sapiens, UniProt O43364 129-215, R185T).
Assay [36] concerns the target HOXA2 (Homo sapiens, UniProt O43364 129-215, R185K).
In assay [37] the target is HOXA2 (Homo sapiens, UniProt O43364 129-215, Y150S).
Assay [38] concerns the target HOXA2 (Homo sapiens, UniProt O43364 129-215).

Numbering of substitutions follows the chain as printed.

MSX2 (Homo sapiens, UniProt P35548 130-214), sequence (P35548 130-214): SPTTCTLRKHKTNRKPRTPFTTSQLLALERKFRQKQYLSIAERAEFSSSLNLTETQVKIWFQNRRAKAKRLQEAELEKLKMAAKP
SHOX (Homo sapiens, UniProt O15266 103-189), sequence (O15266 103-189): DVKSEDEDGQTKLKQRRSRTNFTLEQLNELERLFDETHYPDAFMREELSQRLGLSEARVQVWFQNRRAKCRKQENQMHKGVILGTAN
MSX2 (Homo sapiens, UniProt P35548 130-214, R199I), sequence (P35548 130-214 R199I): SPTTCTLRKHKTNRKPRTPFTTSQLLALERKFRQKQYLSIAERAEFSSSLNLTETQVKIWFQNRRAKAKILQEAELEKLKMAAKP
ALX1 (Homo sapiens, UniProt Q15699 118-204), sequence (Q15699 118-204): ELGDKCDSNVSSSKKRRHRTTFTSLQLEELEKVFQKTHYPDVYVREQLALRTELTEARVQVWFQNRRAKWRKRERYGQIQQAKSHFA
SHOX (Homo sapiens, UniProt O15266 103-189, R173C), sequence (O15266 103-189 R173C): as the sequence (O15266 103-189) above, with R71C counted along it
ALX1 (Homo sapiens, UniProt Q15699 118-204, L144R), sequence (Q15699 118-204 L144R): as the sequence (Q15699 118-204) above, with L27R counted along it
ALX1 (Homo sapiens, UniProt Q15699 118-204, L144V), sequence (Q15699 118-204 L144V): as the sequence (Q15699 118-204) above, with L27V counted along it
MSX2 (Homo sapiens, UniProt P35548 130-214, F161Y), sequence (P35548 130-214 F161Y): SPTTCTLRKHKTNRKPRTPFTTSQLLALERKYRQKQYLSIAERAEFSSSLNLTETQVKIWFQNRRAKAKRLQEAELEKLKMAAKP
PROP1 (Homo sapiens, UniProt O75360 56-141, R99H), sequence (O75360 56-141 R99H): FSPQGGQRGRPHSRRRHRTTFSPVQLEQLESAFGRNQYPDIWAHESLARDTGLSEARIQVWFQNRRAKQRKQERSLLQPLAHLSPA
HOXC10 (Homo sapiens, UniProt Q9NYD6 254-340, K271E), sequence (Q9NYD6 254-340 K271E): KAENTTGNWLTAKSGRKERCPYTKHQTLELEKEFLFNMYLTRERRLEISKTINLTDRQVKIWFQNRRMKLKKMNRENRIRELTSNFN
HOXC10 (Homo sapiens, UniProt Q9NYD6 254-340), sequence (Q9NYD6 254-340): as the sequence (Q9NYD6 254-340 K271E) above, with E18K counted along it
HOXB9 (Homo sapiens, UniProt P17482 171-250), sequence (P17482 171-250): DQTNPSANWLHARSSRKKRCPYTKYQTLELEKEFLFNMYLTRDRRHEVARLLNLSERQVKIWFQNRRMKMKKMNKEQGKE
HOXA7 (Homo sapiens, UniProt P31268 116-202), sequence (P31268 116-202): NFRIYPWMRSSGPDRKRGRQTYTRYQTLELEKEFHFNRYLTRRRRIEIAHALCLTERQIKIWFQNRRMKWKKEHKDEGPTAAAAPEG
HOXA2 (Homo sapiens, UniProt O43364 129-215, Y150S), sequence (O43364 129-215 Y150S): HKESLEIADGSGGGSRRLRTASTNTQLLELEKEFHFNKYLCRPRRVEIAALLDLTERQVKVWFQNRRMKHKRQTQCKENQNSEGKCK
HOXB9 (Homo sapiens, UniProt P17482 171-250, R186Q), sequence (P17482 171-250 R186Q): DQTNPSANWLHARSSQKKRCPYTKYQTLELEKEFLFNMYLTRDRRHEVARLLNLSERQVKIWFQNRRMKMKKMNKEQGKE
ALX3 (Homo sapiens, UniProt O95076 139-225, N203S), sequence (O95076 139-225 N203S): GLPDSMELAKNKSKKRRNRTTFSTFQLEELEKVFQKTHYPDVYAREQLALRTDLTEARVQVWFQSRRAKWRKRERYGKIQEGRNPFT
ALX4 (Homo sapiens, UniProt Q9H161 200-286), sequence (Q9H161 200-286): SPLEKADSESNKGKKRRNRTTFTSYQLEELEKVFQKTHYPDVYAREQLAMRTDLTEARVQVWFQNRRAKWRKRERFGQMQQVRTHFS
NKX3-2 (Homo sapiens, UniProt P78367 192-278), sequence (P78367 192-278): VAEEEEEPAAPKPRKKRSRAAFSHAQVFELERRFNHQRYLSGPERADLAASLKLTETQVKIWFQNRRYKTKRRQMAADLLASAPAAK
HESX1 (Homo sapiens, UniProt Q9UBX0 95-180, R109Q), sequence (Q9UBX0 95-180 R109Q): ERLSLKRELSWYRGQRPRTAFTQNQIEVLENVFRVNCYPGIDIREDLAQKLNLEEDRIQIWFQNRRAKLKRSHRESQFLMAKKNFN
ALX4 (Homo sapiens, UniProt Q9H161 200-286, Q225E), sequence (Q9H161 200-286 Q225E): as the sequence (Q9H161 200-286) above, with Q26E counted along it
HESX1 (Homo sapiens, UniProt Q9UBX0 95-180, P111T), sequence (Q9UBX0 95-180 P111T): as the sequence (Q9UBX0 95-180 R109Q) above, with Q15R, P17T counted along it
ALX3 (Homo sapiens, UniProt O95076 139-225, N203Q), sequence (O95076 139-225 N203Q): as the sequence (O95076 139-225 N203S) above, with S65Q counted along it
HOXA2 (Homo sapiens, UniProt O43364 129-215), sequence (O43364 129-215): as the sequence (O43364 129-215 Y150S) above, with S22Y counted along it
HOXA7 (Homo sapiens, UniProt P31268 116-202, W177C), sequence (P31268 116-202 W177C): as the sequence (P31268 116-202) above, with W62C counted along it
HOXA2 (Homo sapiens, UniProt O43364 129-215, R185T), sequence (O43364 129-215 R185T): as the sequence (O43364 129-215 Y150S) above, with S22Y, R57T counted along it
HOXA2 (Homo sapiens, UniProt O43364 129-215, R185K), sequence (O43364 129-215 R185K): as the sequence (O43364 129-215 Y150S) above, with S22Y, R57K counted along it
PROP1 (Homo sapiens, UniProt O75360 56-141, F88S), sequence (O75360 56-141 F88S): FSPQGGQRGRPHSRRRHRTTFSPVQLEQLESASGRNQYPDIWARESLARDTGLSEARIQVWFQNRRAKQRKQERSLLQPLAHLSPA
NKX3-2 (Homo sapiens, UniProt P78367 192-278, P234S), sequence (P78367 192-278 P234S): as the sequence (P78367 192-278) above, with P43S counted along it
ALX3 (Homo sapiens, UniProt O95076 139-225, L168V), sequence (O95076 139-225 L168V): as the sequence (O95076 139-225 N203S) above, with L30V, S65N counted along it
PROP1 (Homo sapiens, UniProt O75360 56-141), sequence (O75360 56-141): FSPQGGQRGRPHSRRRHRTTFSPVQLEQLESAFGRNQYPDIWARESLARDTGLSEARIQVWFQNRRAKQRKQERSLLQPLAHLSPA
ALX3 (Homo sapiens, UniProt O95076 139-225, L168Q), sequence (O95076 139-225 L168Q): as the sequence (O95076 139-225 N203S) above, with L30Q, S65N counted along it
ALX3 (Homo sapiens, UniProt O95076 139-225), sequence (O95076 139-225): as the sequence (O95076 139-225 N203S) above, with S65N counted along it

As for CAAGCTTG, the binding signal is 7.28 upbm affinity estimate (log intensity, higher = more binding, comparable within an allelic series) with SHOX [1]; 9.71 upbm affinity estimate (log intensity, higher = more binding, comparable within an allelic series) with MSX2 [2]; 7.33 upbm affinity estimate (log intensity, higher = more binding, comparable within an allelic series) with SHOX [3]; 9.69 upbm affinity estimate (log intensity, higher = more binding, comparable within an allelic series) with MSX2 [4]; 9.69 upbm affinity estimate (log intensity, higher = more binding, comparable within an allelic series) with MSX2 [5].

Take AATTAGGG: the binding signal was 11.7 upbm affinity estimate (log intensity, higher = more binding, comparable within an allelic series) in the assay with SHOX [1]; 11.6 upbm affinity estimate (log intensity, higher = more binding, comparable within an allelic series) in the assay with PAX4 [6]; 12.2 upbm affinity estimate (log intensity, higher = more binding, comparable within an allelic series) with PAX4 [7]; 11.4 upbm affinity estimate (log intensity, higher = more binding, comparable within an allelic series) in the assay with ALX1 [8]; 11.8 upbm affinity estimate (log intensity, higher = more binding, comparable within an allelic series) with PAX4 [9]; 9.29 upbm affinity estimate (log intensity, higher = more binding, comparable within an allelic series) with SHOX [3]. The binding signal is 10.8 upbm affinity estimate (log intensity, higher = more binding, comparable within an allelic series) in the assay with ALX1 [10]; 10.3 upbm affinity estimate (log intensity, higher = more binding, comparable within an allelic series) with PAX4 [11]; 10.8 upbm affinity estimate (log intensity, higher = more binding, comparable within an allelic series) with PAX4 [12]; 8.69 upbm affinity estimate (log intensity, higher = more binding, comparable within an allelic series) with HESX1 [13]; 10.9 upbm affinity estimate (log intensity, higher = more binding, comparable within an allelic series) with PROP1 [14]; 10.1 upbm affinity estimate (log intensity, higher = more binding, comparable within an allelic series) in the assay with HESX1 [15]. Also, the binding signal was 10.8 upbm affinity estimate (log intensity, higher = more binding, comparable within an allelic series) in the assay with PAX4 [16] and 12 upbm affinity estimate (log intensity, higher = more binding, comparable within an allelic series) with ALX1 [17].

In the case of GTACAATA, the binding signal with SHOX [1] was 8.08 upbm affinity estimate (log intensity, higher = more binding, comparable within an allelic series); with HOXB9 [18] it was 9.8 upbm affinity estimate (log intensity, higher = more binding, comparable within an allelic series); with HOXB9 [19] it was 9.79 upbm affinity estimate (log intensity, higher = more binding, comparable within an allelic series).

Turning to GGCGCGAA, the binding signal with SHOX [1] was 7.15 upbm affinity estimate (log intensity, higher = more binding, comparable within an allelic series); with HOXC10 [20] it was 10.1 upbm affinity estimate (log intensity, higher = more binding, comparable within an allelic series); in the assay with SHOX [3], 7.19 upbm affinity estimate (log intensity, higher = more binding, comparable within an allelic series); with HOXC10 [21], 10.1 upbm affinity estimate (log intensity, higher = more binding, comparable within an allelic series).

Consider ACGGGGCC, for which the binding signal with SHOX [1] is 7.07 upbm affinity estimate (log intensity, higher = more binding, comparable within an allelic series); in the assay with HOXC10 [20], 10.1 upbm affinity estimate (log intensity, higher = more binding, comparable within an allelic series); with SHOX [3], 7.17 upbm affinity estimate (log intensity, higher = more binding, comparable within an allelic series); with HOXC10 [21], 10.1 upbm affinity estimate (log intensity, higher = more binding, comparable within an allelic series); with NKX3-2 [22] it was 10.8 upbm affinity estimate (log intensity, higher = more binding, comparable within an allelic series); with NKX3-2 [23], 10.8 upbm affinity estimate (log intensity, higher = more binding, comparable within an allelic series).

CAAATTAG: the binding signal was 11.8 upbm affinity estimate (log intensity, higher = more binding, comparable within an allelic series) in the assay with SHOX [1]; 13.6 upbm affinity estimate (log intensity, higher = more binding, comparable within an allelic series) in the assay with ALX4 [24]; 11.8 upbm affinity estimate (log intensity, higher = more binding, comparable within an allelic series) in the assay with PAX4 [6]; 12.4 upbm affinity estimate (log intensity, higher = more binding, comparable within an allelic series) in the assay with PAX4 [7]; 12.4 upbm affinity estimate (log intensity, higher = more binding, comparable within an allelic series) in the assay with ALX4 [25]; 12.1 upbm affinity estimate (log intensity, higher = more binding, comparable within an allelic series) with MSX2 [2]. Further, the binding signal with ALX1 [8] is 11.3 upbm affinity estimate (log intensity, higher = more binding, comparable within an allelic series); with ALX3 [26] it was 8.31 upbm affinity estimate (log intensity, higher = more binding, comparable within an allelic series); in the assay with PAX4 [9] it was 12.3 upbm affinity estimate (log intensity, higher = more binding, comparable within an allelic series); in the assay with SHOX [3] it was 9.26 upbm affinity estimate (log intensity, higher = more binding, comparable within an allelic series); in the assay with ALX1 [10], 10.9 upbm affinity estimate (log intensity, higher = more binding, comparable within an allelic series); in the assay with PAX4 [11], 10.4 upbm affinity estimate (log intensity, higher = more binding, comparable within an allelic series). In addition, the binding signal in the assay with MSX2 [4] was 13.3 upbm affinity estimate (log intensity, higher = more binding, comparable within an allelic series); with ALX3 [27] it was 12.2 upbm affinity estimate (log intensity, higher = more binding, comparable within an allelic series); in the assay with PAX4 [12] it was 11 upbm affinity estimate (log intensity, higher = more binding, comparable within an allelic series); in the assay with PROP1 [28], 11.1 upbm affinity estimate (log intensity, higher = more binding, comparable within an allelic series); with PROP1 [14], 10.7 upbm affinity estimate (log intensity, higher = more binding, comparable within an allelic series); with ALX3 [29] it was 10.1 upbm affinity estimate (log intensity, higher = more binding, comparable within an allelic series). Moreover, the binding signal is 9.51 upbm affinity estimate (log intensity, higher = more binding, comparable within an allelic series) in the assay with ALX3 [30]; 7.47 upbm affinity estimate (log intensity, higher = more binding, comparable within an allelic series) with PROP1 [31]; 12.9 upbm affinity estimate (log intensity, higher = more binding, comparable within an allelic series) in the assay with MSX2 [5]; 11 upbm affinity estimate (log intensity, higher = more binding, comparable within an allelic series) with PAX4 [16]; 12.1 upbm affinity estimate (log intensity, higher = more binding, comparable within an allelic series) with ALX1 [17]; 8.39 upbm affinity estimate (log intensity, higher = more binding, comparable within an allelic series) in the assay with ALX3 [32].

Turning to GGGAACCC, the binding signal in the assay with SHOX [1] was 7.2 upbm affinity estimate (log intensity, higher = more binding, comparable within an allelic series); with PAX4 [6], 9.42 upbm affinity estimate (log intensity, higher = more binding, comparable within an allelic series); with PAX4 [7], 9.42 upbm affinity estimate (log intensity, higher = more binding, comparable within an allelic series); in the assay with PAX4 [9] it was 9.62 upbm affinity estimate (log intensity, higher = more binding, comparable within an allelic series); in the assay with SHOX [3], 7.06 upbm affinity estimate (log intensity, higher = more binding, comparable within an allelic series); in the assay with PAX4 [11] it was 9.39 upbm affinity estimate (log intensity, higher = more binding, comparable within an allelic series). Further, the binding signal was 9.36 upbm affinity estimate (log intensity, higher = more binding, comparable within an allelic series) with PAX4 [12] and 9.48 upbm affinity estimate (log intensity, higher = more binding, comparable within an allelic series) with PAX4 [16].

For the sequence TAACAATA, the binding signal in the assay with SHOX [1] was 8.71 upbm affinity estimate (log intensity, higher = more binding, comparable within an allelic series); with HOXA7 [33] it was 9.77 upbm affinity estimate (log intensity, higher = more binding, comparable within an allelic series); with HOXA7 [34], 8.92 upbm affinity estimate (log intensity, higher = more binding, comparable within an allelic series).

Take ACTGGGGG: the binding signal was 7.05 upbm affinity estimate (log intensity, higher = more binding, comparable within an allelic series) with SHOX [1]; 8.98 upbm affinity estimate (log intensity, higher = more binding, comparable within an allelic series) in the assay with PAX4 [6]; 9.06 upbm affinity estimate (log intensity, higher = more binding, comparable within an allelic series) in the assay with PAX4 [7]; 9.43 upbm affinity estimate (log intensity, higher = more binding, comparable within an allelic series) with MSX2 [2]; 6.32 upbm affinity estimate (log intensity, higher = more binding, comparable within an allelic series) in the assay with ALX1 [8]; 9.22 upbm affinity estimate (log intensity, higher = more binding, comparable within an allelic series) with PAX4 [9]. Further, the binding signal was 7.95 upbm affinity estimate (log intensity, higher = more binding, comparable within an allelic series) with PITX2; 7.08 upbm affinity estimate (log intensity, higher = more binding, comparable within an allelic series) with SHOX [3]; 6.52 upbm affinity estimate (log intensity, higher = more binding, comparable within an allelic series) in the assay with ALX1 [10]; 9.12 upbm affinity estimate (log intensity, higher = more binding, comparable within an allelic series) with PAX4 [11]; 9.41 upbm affinity estimate (log intensity, higher = more binding, comparable within an allelic series) with MSX2 [4]; 9.07 upbm affinity estimate (log intensity, higher = more binding, comparable within an allelic series) in the assay with PAX4 [12]. Also, the binding signal is 9.45 upbm affinity estimate (log intensity, higher = more binding, comparable within an allelic series) with MSX2 [5]; 9.15 upbm affinity estimate (log intensity, higher = more binding, comparable within an allelic series) with PAX4 [16]; 6.23 upbm affinity estimate (log intensity, higher = more binding, comparable within an allelic series) in the assay with ALX1 [17].

With CGCCCGAC, the binding signal with SHOX [1] was 7.09 upbm affinity estimate (log intensity, higher = more binding, comparable within an allelic series); with HOXA2 [35] it was 7.5 upbm affinity estimate (log intensity, higher = more binding, comparable within an allelic series); in the assay with SHOX [3], 7.2 upbm affinity estimate (log intensity, higher = more binding, comparable within an allelic series); with HOXA2 [36] it was 10.3 upbm affinity estimate (log intensity, higher = more binding, comparable within an allelic series); in the assay with HOXA2 [37] it was 10.6 upbm affinity estimate (log intensity, higher = more binding, comparable within an allelic series); in the assay with HOXA2 [38] it was 7.16 upbm affinity estimate (log intensity, higher = more binding, comparable within an allelic series).
